Laboratory results published in the supplement of paper PMC10849652.
The full data set covers some 8,800 targets. This sample favours those with a hit. About 0.5% of all pairs of compound and target were hits.

What was measured:
Test in all cases: log2 fold change, soluble protein after heating vs DMSO (PISA); higher = thermal stabilisation; K562 lysate, 10 uM; active = over 0.2 and 3.5 SD of the protein, either way, in both replicates (recomputed)
alvocidib = compound: CN1CC[C@H](c2c(O)cc(O)c3c(=O)cc(-c4ccccc4Cl)oc23)[C@H](O)C1 [alvocidib]
Procedure, shortened: (§1)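 Dounce homogenisation of K562 pellets in PBS pH 7.4 with 1 mM MgCl2 produced a crude extract, used at 1 mg/mL protein. Exposure to 10 μM compound lasted 30 min, and aliquots were then heated for 3 min across 48°C-58°C, pooled and brought to 0.5% NP-40 at 4°C. The supernatant after 21,000xg for 90 min was quantified by TMTpro 16plex LC-MS/MS with channel sums equalised. Duplicate values are given as log-two fold change in thermal stability relative to solvent controls.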

Tubastatin A = compound: CN1CCc2c(c3ccccc3n2Cc2ccc(C(=O)NO)cc2)C1 [Tubastatin A]
Procedure, shortened: as §1

[1] = compound: CNC(=O)C1=CC=CC=C1NC2=NC(=NC=C2Cl)NC3=C(C=C(C=C3)N4CCOCC4)OC
Procedure, shortened: as §1

defactinib = compound: CNC(=O)c1ccc(Nc2ncc(C(F)(F)F)c(NCc3nccnc3N(C)S(C)(=O)=O)n2)cc1 [defactinib]
Procedure, shortened: as §1

[2] = compound: CNc1nc(-c2ccc3c(N)n[nH]c3c2)cc(N2C[C@@H](C(=O)NC3CCCCC3)CC[C@H]2C)n1
Procedure, shortened: as §1

encorafenib = compound: COC(=O)N[C@@H](C)CNc1nccc(-c2cn(C(C)C)nc2-c2cc(Cl)cc(NS(C)(=O)=O)c2F)n1 [encorafenib]
Procedure, shortened: as §1

[3] = compound: COC(=O)[C@H](CCSC)NC(=O)C1=C(C=C(C=C1)NC[C@H](CS)N)C2=CC=CC=C2
Procedure, shortened: as §1

alisertib = compound: COc1cc(Nc2ncc3c(n2)-c2ccc(Cl)cc2C(c2c(F)cccc2OC)=NC3)ccc1C(=O)O [alisertib]
Procedure, shortened: as §1

[4] = compound: COc1cc2nc(-c3cc(F)ccc3O)nc(N[C@@H]3CNC[C@H]3C(C)(C)O)c2cc1OC
Procedure, shortened: as §1

gefitinib = compound: COc1cc2ncnc(Nc3ccc(F)c(Cl)c3)c2cc1OCCCN1CCOCC1 [gefitinib]
Procedure, shortened: as §1

lapatinib = compound: CS(=O)(=O)CCNCc1ccc(-c2ccc3ncnc(Nc4ccc(OCc5cccc(F)c5)c(Cl)c4)c3c2)o1 [lapatinib]
Procedure, shortened: as §1

pictilisib = compound: CS(=O)(=O)N1CCN(Cc2cc3nc(-c4cccc5[nH]ncc45)nc(N4CCOCC4)c3s2)CC1 [pictilisib]
Procedure, shortened: as §1

crizotinib = compound: C[C@@H](Oc1cc(-c2cnn(C3CCNCC3)c2)cnc1N)c1c(Cl)ccc(F)c1Cl [crizotinib]
Procedure, shortened: as §1

[5] = compound: C[C@H](C1=CC=C(C=C1)C(=O)NC2=C3C=CNC3=NC=C2)N
Procedure, shortened: as §1

duvelisib = compound: C[C@H](Nc1ncnc2nc[nH]c12)c1cc2cccc(Cl)c2c(=O)n1-c1ccccc1 [duvelisib]
Procedure, shortened: as §1

gandotinib = compound: Cc1cc(Nc2cc(CN3CCOCC3)c3nc(C)c(Cc4ccc(Cl)cc4F)n3n2)n[nH]1 [gandotinib]
Procedure, shortened: as §1

tozasertib = compound: Cc1cc(Nc2cc(N3CCN(C)CC3)nc(Sc3ccc(NC(=O)C4CC4)cc3)n2)n[nH]1 [tozasertib]
Procedure, shortened: as §1

doramapimod = compound: Cc1ccc(-n2nc(C(C)(C)C)cc2NC(=O)Nc2ccc(OCCN3CCOCC3)c3ccccc23)cc1 [doramapimod]
Procedure, shortened: as §1

bafetinib = compound: Cc1ccc(NC(=O)c2ccc(CN3CC[C@H](N(C)C)C3)c(C(F)(F)F)c2)cc1Nc1nccc(-c2cncnc2)n1 [bafetinib]
Procedure, shortened: as §1

[6] = compound: Cc1cccc(CC(=O)N2CCc3c2ccc(-c2cn(C)c4ncnc(N)c24)c3F)n1
Procedure, shortened: as §1

Measured: log2 fold change

PPP2CA (UniProt P67775)
inactive: alvocidib -0.062 | Tubastatin A -0.018 | [1] 0.026 | defactinib -0.064 | [2] -0.019 | encorafenib 0.128 | alisertib -0.016 | [4] -0.013 | gefitinib -0.009 | lapatinib -0.028 | pictilisib -0.001 | crizotinib 0.159 | [5] 0.051 | duvelisib -0.024 | gandotinib -0.022 | tozasertib -0.116 | doramapimod -0.049 | bafetinib 0.053 | [6] 0.03
active: [3] -0.374

PLIN2 (UniProt Q99541)
UniProt Q99541, sequence (Q99541 whole entry, looked up): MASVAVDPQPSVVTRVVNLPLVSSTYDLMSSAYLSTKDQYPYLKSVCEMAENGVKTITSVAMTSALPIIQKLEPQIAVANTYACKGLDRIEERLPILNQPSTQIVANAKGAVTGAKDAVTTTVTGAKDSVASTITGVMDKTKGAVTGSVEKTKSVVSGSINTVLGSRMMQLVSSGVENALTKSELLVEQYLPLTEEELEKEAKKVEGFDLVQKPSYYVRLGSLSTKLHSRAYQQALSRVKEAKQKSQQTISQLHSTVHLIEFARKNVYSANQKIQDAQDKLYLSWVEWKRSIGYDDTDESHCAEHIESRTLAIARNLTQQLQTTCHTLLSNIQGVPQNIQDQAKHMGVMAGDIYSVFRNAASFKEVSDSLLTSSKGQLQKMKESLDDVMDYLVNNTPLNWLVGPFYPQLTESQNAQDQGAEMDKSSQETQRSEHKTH
inactive: alvocidib -0.008 | Tubastatin A -0.107 | [1] -0.014 | defactinib 0.049 | [2] 0.002 | encorafenib 0.061 | [3] -0.107 | alisertib 0.044 | [4] -0.071 | gefitinib 0.104 | lapatinib -0.009 | pictilisib -0.041 | crizotinib -0.038 | [5] 0.023 | duvelisib 0.014 | tozasertib 0.096 | doramapimod -0.003 | bafetinib -0.067 | [6] 0.011
active: gandotinib -0.254

PKN1 isoform 2 (UniProt Q16512)
inactive: alvocidib -0.036 | Tubastatin A -0.056 | [1] -0.001 | defactinib -0.079 | [2] -0.003 | encorafenib 0.075 | [3] 0.116 | alisertib -0.009 | [4] -0.1 | gefitinib -0.005 | lapatinib 0.038 | pictilisib -0.005 | crizotinib -0.032 | [5] 0.095 | duvelisib -0.014 | gandotinib -0.233 | tozasertib -0.005 | doramapimod 0.108 | bafetinib -0.069 | [6] 0.04

PIK3R2 (UniProt O00459)
UniProt O00459, sequence (O00459 whole entry, looked up): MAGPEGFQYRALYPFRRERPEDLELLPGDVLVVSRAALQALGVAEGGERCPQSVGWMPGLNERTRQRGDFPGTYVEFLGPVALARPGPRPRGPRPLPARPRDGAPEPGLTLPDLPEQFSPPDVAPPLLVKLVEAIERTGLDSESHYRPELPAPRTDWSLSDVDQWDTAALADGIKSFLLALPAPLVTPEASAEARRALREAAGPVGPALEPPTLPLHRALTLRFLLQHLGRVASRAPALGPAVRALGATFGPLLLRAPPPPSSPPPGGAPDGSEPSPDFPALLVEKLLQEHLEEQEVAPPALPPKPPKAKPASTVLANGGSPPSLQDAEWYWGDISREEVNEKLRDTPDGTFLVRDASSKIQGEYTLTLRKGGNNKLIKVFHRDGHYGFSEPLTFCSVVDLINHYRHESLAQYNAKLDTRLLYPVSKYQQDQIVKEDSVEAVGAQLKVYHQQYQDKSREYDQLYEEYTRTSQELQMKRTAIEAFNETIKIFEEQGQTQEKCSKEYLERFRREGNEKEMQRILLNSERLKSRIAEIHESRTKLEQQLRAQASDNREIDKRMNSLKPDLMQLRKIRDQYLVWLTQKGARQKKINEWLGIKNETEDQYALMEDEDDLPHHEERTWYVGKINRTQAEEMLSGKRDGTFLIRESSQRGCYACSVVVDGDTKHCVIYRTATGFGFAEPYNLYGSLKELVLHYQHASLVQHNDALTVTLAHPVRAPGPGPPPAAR
active: pictilisib 0.318 | duvelisib 0.322
inactive: alvocidib 0.023 | Tubastatin A -0.086 | [1] 0.027 | defactinib 0.017 | [2] -0.009 | encorafenib 0.009 | [3] -0.225 | alisertib 0.008 | [4] 0.02 | gefitinib -0.052 | lapatinib -0.009 | crizotinib -0.018 | [5] 0.009 | gandotinib 0.043 | tozasertib 0.009 | doramapimod 0.014 | bafetinib -0.004 | [6] -0.016

PIR (UniProt O00625)
UniProt O00625, sequence (O00625 whole entry, looked up): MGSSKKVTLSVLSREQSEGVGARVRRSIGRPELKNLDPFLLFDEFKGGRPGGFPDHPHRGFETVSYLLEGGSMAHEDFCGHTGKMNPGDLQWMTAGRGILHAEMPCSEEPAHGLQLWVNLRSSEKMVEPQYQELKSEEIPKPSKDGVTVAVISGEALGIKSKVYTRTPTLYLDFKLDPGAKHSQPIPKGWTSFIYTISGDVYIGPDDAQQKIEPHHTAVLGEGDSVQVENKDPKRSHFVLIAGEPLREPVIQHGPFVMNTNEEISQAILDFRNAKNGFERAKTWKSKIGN
inactive: alvocidib 0.006 | Tubastatin A 0.019 | [1] -0.011 | defactinib -0.032 | [2] 0.012 | encorafenib 0.003 | [3] -0.07 | alisertib 0.016 | [4] -0.008 | gefitinib -0.012 | lapatinib 0.017 | pictilisib -0.05 | crizotinib 0.019 | [5] 0.099 | duvelisib -0.035 | gandotinib -0.058 | tozasertib -0.008 | doramapimod -0.021 | bafetinib 0.008 | [6] -0.006

PRC1 (UniProt O43663)
active: [3] 0.255
inactive: alvocidib 0.002 | Tubastatin A -0.157 | [1] 0.043 | defactinib -0.012 | [2] 0.012 | encorafenib 0.031 | alisertib 0.045 | [4] -0.032 | gefitinib 0.049 | lapatinib -0.014 | pictilisib -0.007 | crizotinib -0.109 | [5] 0.023 | duvelisib 0.059 | gandotinib -0.003 | tozasertib 0.017 | doramapimod 0.004 | bafetinib -0.079 | [6] 0.025

PELO (UniProt Q9BRX2)
UniProt Q9BRX2, sequence (Q9BRX2 whole entry, looked up): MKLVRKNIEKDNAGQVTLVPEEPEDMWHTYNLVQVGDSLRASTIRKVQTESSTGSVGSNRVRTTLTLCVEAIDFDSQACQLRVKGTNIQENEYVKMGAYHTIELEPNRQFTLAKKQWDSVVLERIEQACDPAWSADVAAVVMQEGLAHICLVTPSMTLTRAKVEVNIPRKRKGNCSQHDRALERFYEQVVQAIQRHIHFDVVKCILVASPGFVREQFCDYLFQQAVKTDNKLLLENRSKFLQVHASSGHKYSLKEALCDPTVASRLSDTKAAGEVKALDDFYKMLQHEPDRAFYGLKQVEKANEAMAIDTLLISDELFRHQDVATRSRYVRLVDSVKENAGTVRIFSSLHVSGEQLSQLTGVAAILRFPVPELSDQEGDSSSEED
inactive: alvocidib 0.149 | Tubastatin A -0.086 | [1] 0.026 | defactinib -0.022 | [2] -0.043 | encorafenib 0.056 | [3] 0.084 | alisertib 0.008 | [4] 0.006 | gefitinib 0.006 | lapatinib 0.036 | pictilisib 0.001 | crizotinib -0.064 | duvelisib -0.039 | gandotinib -0.202 | tozasertib 0.022 | doramapimod 0.019 | bafetinib -0.054 | [6] -0.175
active: [5] 0.369

PDE4DIP isoform 4 (UniProt Q5VU43)
inactive: alvocidib -0.038 | Tubastatin A 0.004 | [1] -0.003 | defactinib -0.018 | [2] 0.036 | encorafenib 0.006 | [3] 0.004 | alisertib 0.023 | [4] -0.007 | gefitinib -0.059 | lapatinib -0.003 | pictilisib -0.076 | crizotinib -0.048 | [5] -0.069 | duvelisib -0.017 | gandotinib 0.116 | tozasertib -0.005 | doramapimod 0 | bafetinib -0.073 | [6] 0.05

PIK3R1 (UniProt P27986)
active: duvelisib 0.534
inactive: alvocidib 0.032 | Tubastatin A -0.037 | [1] 0.075 | defactinib -0.066 | [2] -0.039 | encorafenib -0.025 | [3] -0.111 | alisertib 0.078 | [4] 0.023 | gefitinib -0.045 | lapatinib 0.002 | pictilisib 0.374 | crizotinib -0.015 | [5] 0.033 | gandotinib 0.171 | tozasertib 0.039 | doramapimod -0.02 | bafetinib 0.007 | [6] -0.011

PPIL2 (UniProt Q13356)
UniProt Q13356, sequence (Q13356 whole entry, looked up): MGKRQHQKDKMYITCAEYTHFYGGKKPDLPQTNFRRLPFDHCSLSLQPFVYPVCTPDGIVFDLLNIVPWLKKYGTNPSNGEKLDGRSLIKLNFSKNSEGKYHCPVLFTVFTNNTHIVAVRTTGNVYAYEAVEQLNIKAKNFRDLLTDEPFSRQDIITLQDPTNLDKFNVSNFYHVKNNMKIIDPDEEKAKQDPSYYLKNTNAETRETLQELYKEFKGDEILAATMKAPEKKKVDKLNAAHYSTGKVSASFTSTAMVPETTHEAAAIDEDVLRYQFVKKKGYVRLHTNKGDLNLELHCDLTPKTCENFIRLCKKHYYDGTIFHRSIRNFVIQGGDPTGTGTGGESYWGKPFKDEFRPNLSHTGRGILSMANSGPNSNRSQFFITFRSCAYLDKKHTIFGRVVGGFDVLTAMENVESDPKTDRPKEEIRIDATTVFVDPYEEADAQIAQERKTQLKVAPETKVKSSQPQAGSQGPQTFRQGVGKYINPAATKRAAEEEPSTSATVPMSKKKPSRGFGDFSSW
inactive: alvocidib -0.006 | Tubastatin A -0.1 | [1] -0.006 | defactinib -0.024 | [2] 0.056 | encorafenib -0.004 | [3] 0.036 | alisertib -0.018 | [4] 0.027 | gefitinib 0.005 | lapatinib -0.034 | pictilisib -0.014 | crizotinib -0.037 | [5] -0.011 | duvelisib -0.047 | gandotinib -0.019 | tozasertib 0.047 | doramapimod 0.043 | bafetinib -0.022 | [6] 0.054

PUS3 (UniProt Q9BZE2)
UniProt Q9BZE2, sequence (Q9BZE2 whole entry, looked up): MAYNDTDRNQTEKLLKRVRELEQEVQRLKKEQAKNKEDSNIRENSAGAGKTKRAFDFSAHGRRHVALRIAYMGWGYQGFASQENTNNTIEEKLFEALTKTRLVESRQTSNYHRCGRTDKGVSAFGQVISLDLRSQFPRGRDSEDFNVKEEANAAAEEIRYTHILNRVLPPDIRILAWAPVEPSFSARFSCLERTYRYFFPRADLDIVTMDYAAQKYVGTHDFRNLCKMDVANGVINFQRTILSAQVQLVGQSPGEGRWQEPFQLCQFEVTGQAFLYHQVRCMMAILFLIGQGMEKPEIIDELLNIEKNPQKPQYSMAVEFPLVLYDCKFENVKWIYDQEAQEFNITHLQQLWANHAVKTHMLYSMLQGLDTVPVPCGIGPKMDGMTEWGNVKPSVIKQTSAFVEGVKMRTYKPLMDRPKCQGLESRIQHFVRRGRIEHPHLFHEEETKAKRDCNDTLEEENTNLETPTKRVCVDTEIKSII
inactive: alvocidib 0.094 | Tubastatin A -0.181 | [1] 0.035 | defactinib -0.089 | [2] -0.117 | encorafenib 0.06 | [3] 0.04 | alisertib 0.01 | [4] -0.021 | gefitinib 0.041 | lapatinib 0.008 | pictilisib -0.085 | crizotinib 0.013 | [5] 0.148 | duvelisib -0.03 | gandotinib -0.234 | tozasertib 0.019 | doramapimod -0.087 | bafetinib -0.005 | [6] -0.185

PSTPIP2 (UniProt Q9H939)
UniProt Q9H939, sequence (Q9H939 whole entry, looked up): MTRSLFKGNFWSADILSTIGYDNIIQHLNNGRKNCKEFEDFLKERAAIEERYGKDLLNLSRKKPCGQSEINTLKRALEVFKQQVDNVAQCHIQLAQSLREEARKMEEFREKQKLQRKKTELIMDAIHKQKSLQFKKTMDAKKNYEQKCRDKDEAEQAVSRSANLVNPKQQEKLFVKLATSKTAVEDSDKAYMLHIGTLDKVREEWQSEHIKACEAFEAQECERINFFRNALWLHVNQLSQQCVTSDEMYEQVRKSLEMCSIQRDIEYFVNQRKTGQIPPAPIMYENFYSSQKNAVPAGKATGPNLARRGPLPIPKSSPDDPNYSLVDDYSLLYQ
inactive: alvocidib -0.006 | Tubastatin A -0.04 | [1] 0.031 | defactinib -0.016 | [2] 0.026 | encorafenib 0.023 | [3] 0.002 | alisertib -0.052 | [4] -0.03 | gefitinib -0.028 | lapatinib 0.009 | pictilisib 0.019 | crizotinib -0.047 | [5] 0.062 | duvelisib -0.023 | gandotinib -0.095 | tozasertib 0.012 | doramapimod 0.002 | bafetinib -0.014 | [6] -0.027

PPP2R5C isoform 5 (UniProt Q13362)
UniProt Q13362, sequence (Q13362 whole entry, looked up): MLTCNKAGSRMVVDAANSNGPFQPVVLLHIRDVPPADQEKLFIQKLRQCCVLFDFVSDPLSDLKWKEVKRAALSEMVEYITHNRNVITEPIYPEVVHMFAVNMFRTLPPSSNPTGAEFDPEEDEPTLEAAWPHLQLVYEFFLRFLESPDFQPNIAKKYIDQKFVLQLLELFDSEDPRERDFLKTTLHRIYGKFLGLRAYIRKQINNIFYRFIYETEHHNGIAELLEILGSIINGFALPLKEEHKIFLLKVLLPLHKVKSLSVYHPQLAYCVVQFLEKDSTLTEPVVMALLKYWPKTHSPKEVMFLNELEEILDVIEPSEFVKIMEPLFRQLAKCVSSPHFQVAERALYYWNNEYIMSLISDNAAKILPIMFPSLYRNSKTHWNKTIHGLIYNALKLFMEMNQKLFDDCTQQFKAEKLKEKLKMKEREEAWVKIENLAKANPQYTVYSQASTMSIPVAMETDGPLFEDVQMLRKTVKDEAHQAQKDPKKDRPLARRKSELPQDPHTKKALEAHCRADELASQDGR
inactive: alvocidib 0.016 | Tubastatin A -0.018 | [1] 0.012 | defactinib 0.029 | [2] -0.048 | encorafenib 0.029 | [3] -0.039 | alisertib 0.002 | [4] -0.014 | gefitinib 0.004 | lapatinib -0.03 | pictilisib 0.01 | crizotinib 0.004 | [5] 0.069 | duvelisib 0.02 | gandotinib -0.08 | tozasertib 0.054 | doramapimod -0.005 | bafetinib -0.001 | [6] -0.036

QKI (UniProt Q96PU8)
UniProt Q96PU8, sequence (Q96PU8 whole entry, looked up): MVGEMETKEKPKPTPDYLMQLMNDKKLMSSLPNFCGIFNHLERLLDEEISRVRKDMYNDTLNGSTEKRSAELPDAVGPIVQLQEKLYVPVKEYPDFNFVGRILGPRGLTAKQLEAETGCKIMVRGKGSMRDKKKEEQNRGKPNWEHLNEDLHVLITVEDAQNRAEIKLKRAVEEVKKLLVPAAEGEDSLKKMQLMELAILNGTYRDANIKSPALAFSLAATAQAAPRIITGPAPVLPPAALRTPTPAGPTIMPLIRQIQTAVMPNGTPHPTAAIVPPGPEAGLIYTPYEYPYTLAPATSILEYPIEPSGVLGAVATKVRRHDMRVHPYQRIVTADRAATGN
active: [5] -0.212
inactive: alvocidib -0.058 | Tubastatin A -0.005 | [1] 0.024 | defactinib 0.029 | [2] -0.02 | encorafenib 0.045 | [3] -0.206 | alisertib 0.069 | [4] 0.009 | gefitinib 0.021 | lapatinib -0.002 | pictilisib 0.015 | crizotinib 0.047 | duvelisib -0.017 | gandotinib 0.163 | tozasertib -0.021 | doramapimod -0.043 | bafetinib -0.056 | [6] 0.155

PRKCB isoform 2 (UniProt P05771)
UniProt P05771, sequence (P05771 whole entry, looked up): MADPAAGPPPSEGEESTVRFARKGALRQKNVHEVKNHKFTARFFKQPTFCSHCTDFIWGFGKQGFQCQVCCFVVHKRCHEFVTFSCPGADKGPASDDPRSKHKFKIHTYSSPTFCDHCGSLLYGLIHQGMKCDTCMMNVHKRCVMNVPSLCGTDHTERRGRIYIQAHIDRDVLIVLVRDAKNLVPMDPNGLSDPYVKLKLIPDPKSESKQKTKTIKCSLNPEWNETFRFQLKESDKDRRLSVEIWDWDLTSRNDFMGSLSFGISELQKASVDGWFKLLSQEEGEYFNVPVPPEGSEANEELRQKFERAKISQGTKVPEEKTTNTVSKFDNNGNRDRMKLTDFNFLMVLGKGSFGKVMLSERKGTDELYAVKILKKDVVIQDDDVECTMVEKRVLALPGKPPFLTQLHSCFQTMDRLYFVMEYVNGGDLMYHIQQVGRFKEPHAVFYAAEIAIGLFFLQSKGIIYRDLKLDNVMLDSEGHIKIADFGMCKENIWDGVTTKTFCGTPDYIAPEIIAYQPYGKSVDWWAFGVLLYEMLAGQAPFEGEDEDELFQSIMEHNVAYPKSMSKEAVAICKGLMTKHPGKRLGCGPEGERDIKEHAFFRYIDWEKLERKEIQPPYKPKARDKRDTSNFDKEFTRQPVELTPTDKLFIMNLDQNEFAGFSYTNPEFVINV
inactive: alvocidib -0.004 | Tubastatin A 0.054 | [1] -0.029 | defactinib -0.019 | [2] 0.03 | encorafenib 0.057 | [3] -0.203 | alisertib 0.039 | [4] 0.148 | gefitinib 0.008 | lapatinib -0.001 | pictilisib 0.003 | crizotinib 0.036 | [5] -0.012 | duvelisib 0.033 | gandotinib -0.122 | tozasertib 0.035 | doramapimod 0.009 | bafetinib -0.01 | [6] 0.021

PIK3C3 (UniProt Q8NEB9)
active: gandotinib 0.272
inactive: alvocidib -0.081 | Tubastatin A 0.02 | [1] -0.019 | defactinib -0.004 | [2] -0.046 | encorafenib -0.016 | [3] 0.015 | alisertib 0.012 | [4] 0.048 | gefitinib -0.037 | lapatinib -0.066 | pictilisib 0.041 | crizotinib -0.009 | [5] -0.137 | duvelisib 0.107 | tozasertib -0.042 | doramapimod -0.005 | bafetinib -0.013 | [6] 0.133
